Measured values as given in PubChem BioAssay.
Activity calls are given as the source filed them.

Experiments:
[1] = A549 cell viability effects, profiling panel, calcein-AM fluorescence, 48 h, basal (AID 1162); conditions: higher = more signal
[2] = adipocyte viability effects, profiling panel, cell-based, 3T3-L1 adipocytes, calcein-AM fluorescence, 48 h, basal (AID 1163); conditions: 3T3-L1 adipocytes viability, higher = more signal
[3] = HepG2 cell viability effects, profiling panel, calcein-AM fluorescence, 48 h, basal (AID 1164); conditions: higher = more signal
[4] = MM1S cell viability effects, profiling panel, calcein-AM fluorescence, 48 h, basal (AID 1165); conditions: higher = more signal;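 also: viability of MM1S multiple myeloma cells under basal unstimulated conditions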
[5] = basal RPMI8226 viability, no added stimulus, profiling panel, cell-based, calcein-AM fluorescence, 48 h, PK04 Diversity Set (AID 1166); conditions: RPMI8226 myeloma viability, higher = more signal;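 also: cells grown under basal conditions without added stimulus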
[6] = basal HepG2 mitochondrial membrane potential changes, profiling panel, cell-based, JC-1 fluorescence, 24 h, 100 nL compound (AID 1167); conditions: higher = more signal
[7] = basal 3T3-L1 adipocyte mitochondrial potential changes, profiling panel, cell-based, JC-1 fluorescence, 3T3-L1 adipocytes, 24 h, 100 nL compound (AID 1168); conditions: JC-1 mitochondrial fluorescence, higher = more signal, called active from +8 up or from −8 down
[8] = basal RPMI8226 mitochondrial membrane potential changes, profiling panel, cell-based, JC-1 fluorescence, 24 h, 100 nL compound (AID 1169); conditions: RPMI8226 myeloma, JC-1 mitochondrial potential fluorescence, higher = more signal
[9] = basal MM1S mitochondrial membrane potential changes, profiling panel, cell-based, JC-1 fluorescence, 24 h, 100 nL compound (AID 1170); conditions: higher = more signal
[10] = A549 lung cancer cell viability effects, profiling panel, resazurin fluorescence, 24 h, PK04 Diversity Set (AID 1171); conditions: higher = more signal, called active from +8 up or from −8 down
Also: test concentration not given here.

Structure (SMILES)	z-score [1]	z-score [2]	z-score [3]	z-score [4]	z-score [5]	z-score [6]	z-score [7]	z-score [8]	z-score [9]	z-score [10]
CC(C)C(=O)N[C@H]1CCCN1C(=O)C=Cc1ccccc1	-0.0724	-0.578	0.176	-0.903	-0.1	-0.541	-0.288 (inactive)	0.6	-0.0562	0.182 (inactive)
C[C@@H]1CC[C@H]2C(=O)N3[C@@H](CC[C@@H](C)[C@@H]3c3ccc(Br)cc3)C(=O)N2[C@H]1c1ccc(Br)cc1	-0.569	-0.42	-0.0355	-2.69	-2.57	1.65	-0.76 (inactive)	-0.22	1.41	0.632 (inactive)
CC(=O)OC[C@H]1O[C@@H](ON=C(C)C)[C@H](OC(C)=O)[C@@H](OC(C)=O)[C@@H]1OC(C)=O	-0.132	0.0138	-0.179	-0.0646	-0.43	-0.0132	-0.763 (inactive)	0.93	0.35	-0.0264 (inactive)
COC(=O)[C@@H]1CC[C@H](C)[C@@H](c2ccc(Br)cc2)N1C[C@@H](O)CN=[N+]=[N-]	-0.618	0.379	-0.494	-0.682	-1.4	0.462	0.866 (inactive)	0.65	-0.553	0.0136 (inactive)
CO[C@H]1COC(=O)[C@H](C)COC(=O)[C@H](C)NC(=O)CC=C[C@H]1C	-0.0718	0.996	-0.248	0.0627	0.286	0.708	0.475 (inactive)	-0.218	1.3	0.724 (inactive)
O=C1C[C@@H](O)[C@@H](O)[C@@H]2[C@@H]3C(=O)N(Cc4ccccc4)C(=O)[C@@H]3CC[C@H]12	-0.801	0.241	0.175	-0.0999	0.549	-0.511	-0.919 (inactive)	0.0436	-0.281	-0.673 (inactive)
CC(C)[C@@H](OCc1ccccc1)[C@H](C)C=NO[C@@H](C)c1cn([C@H](CO)Cc2ccccc2)nn1	0.0751	0.143	-0.112	-0.265	0.0853	-0.944	-1.54 (inactive)	0.362	-0.318	-0.877 (inactive)
C[C@@H]1CC[C@H]2C(=O)OC(CN3C(=O)c4ccccc4C3=O)CN2[C@H]1c1ccc(Br)cc1 (stereo not given in full)	0.0752	-0.0986	0.182	0.49	0.447	0.239	-0.105 (inactive)	-0.911	1.67	0.705 (inactive)
C#CCCCON=C1C[C@@H](O)[C@@H](O)[C@@H]2[C@@H]3C(=O)N(C4CCCCC4)C(=O)[C@@H]3CC[C@@H]12	-0.205	-0.117	-0.139	0.183	-1.94	-1.32	-0.462 (inactive)	-0.0811	0.431	-0.255 (inactive)
CC(=O)OC[C@H]1O[C@H](CC=NOC[C@@H](O)[C@H]2O[C@@H]3OC(C)(C)O[C@@H]3[C@H]2O)C=C[C@@H]1OC(C)=O	0.873	-1	-0.188	0.494	-0.594	0.218	0.555 (inactive)	0.632	-0.527	0.0766 (inactive)
O=C1C2=CC[C@H]3C(=O)N(C[C@@H]4CCCO4)C(=O)[C@H]3[C@H]2[C@H](O)[C@@H]2O[C@H]12	0.144	-0.579	-0.228	-3.11	-3.32	-0.549	0.465 (inactive)	-0.836	-3.04	-0.824 (inactive)
CCc1cc2c(nc1CC)CCN(CCC(C)=NOC[C@@H](C)[C@H](OCc1ccccc1)C(C)C)C2	1.58	0.546	1.43	-2	-0.584	2	1 (inactive)	0.278	0.486	-0.445 (inactive)
